PTPN22 inh 2: inhibitors of human LYP (PTPN22) phosphatase | Q9Y2R2 | recombinant LYP catalytic domain, DiFMUP fluorescence | inhibition, % at 2 µM | 0.21% of 96,000 active;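 active means inhibition at 2 µM at or above a set limit, the screen mean plus 3 SD, cut at about 24% in these data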;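 further: 0% = DMSO with enzyme and 100% = enzyme fully blocked by orthovanadate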
NFkB transloc pot: enhances IL-1B driven NFkB nuclear translocation. activation, % at 2 µM. 0.3% of 94,000 active. AID 819. HUVEC IL-1B NFkB p65 nuclear translocation imaging;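 active means activation above 40%, about the mean plus 3 SD, also judged a hit on visual image review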;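 further: percent activation is computed from the nuclear over cytoplasmic p65 intensity ratio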
IL1B NFkB inh: blocks IL-1B driven NFkB nuclear translocation in HUVEC cells. HUVEC IL-1B NFkB p65 nuclear translocation imaging. inhibition, % at 2 µM. 0.43% of 94,000 active. AID 796;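 active means inhibition above about 30% together with a positive call from visual inspection of the well image, limit read from the data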;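 further: nuclear over cytoplasmic p65 intensity ratio measured by imaging; 0% = IL-1B stimulated DMSO wells and 100% = unstimulated DMSO wells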
LYP act: increases human PTPN22 phosphatase activity | AID 697 | recombinant LYP, DiFMUP fluorescence; 0 = plate median, 100 = signal doubled | activation, % at 2 µM | 0.11% of 96,000 active | Q9Y2R2;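 active means activation at 2 µM above a set limit, the mean plus 5 SD, cut at about 37% in these data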
HUVEC tox IL1B: toxic to HUVEC cells under IL-1B stimulation; cell count reduction, % at 2 µM; HUVEC cell count loss, Hoechst imaging, IL-1B stimulated; 0.41% of 94,000 active;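 active means cell count reduction more than 3 SD above the screen-wide mean, cut at about 70% in these data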;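 further: normalized per plate to untreated control cells as the no-loss baseline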
PTPN22 act conf: LYP (PTPN22) phosphatase activation confirmation; shares compounds with LYP act; activation, % at 2 µM; 100 tested, under 10 active; Recombinant LYP, DIFMUP fluorescence; zero set by plate's median compound well; call rule not given here
* marks the source's active call; other numbers are inactive results; . = no result shown. Compounds with a hit are over-represented: about 1.3% of the library has one in this group of screens.

SMILES	PTPN22 inh 2	NFkB transloc pot	IL1B NFkB inh	LYP act	HUVEC tox IL1B	others
CCN1C(=O)CSC1=NC12CC3CC(CC(C3)C1)C2	5.7	-1.2	1.2	-4.9	-6.9
CCOc1cc(S(=O)(=O)NCc2ccccn2)ccc1Cl	-39.1	12.2	-12.2	37.4*	-36.8	PTPN22 act conf=-6.3
O=C(NCc1ccccc1)c1cccc(COc2cccc(Cl)c2)c1	1.4	-1.8	1.8	2.8	-27.5
COc1ccc(C(C)=O)cc1CSCCC#N	-3.7	3.7	-3.7	7.3	2.9
c1ccc(-n2c(Cc3cn4ccsc4n3)nnc2N2CCOCC2)cc1	-8.9	-5.8	5.8	5.6	-2.1
CCn1nc(C(=O)OC(C(=O)c2c[nH]c3ccccc23)c2ccccc2)c2ccccc2c1=O (stereo unspecified)	-2.0	23.3	-23.3	2.6	2.1
CCOc1ccc(C2=NNC(c3cccs3)=Nc3ccc(OCC)cc32)cc1	-1.7	-6.2	6.2	1.3	-3.8
O=C(Nc1cccnc1)c1cccnc1Cl	-42.2	6.5	-6.5	38.2*	-20.2	PTPN22 act conf=-4.3
Cc1cccc(NC(=O)CSc2nnc(Cn3cnc4ccccc43)o2)c1	-37.9	16.4	-16.4	38.0*	13.0	PTPN22 act conf=4.4
Cc1ccc(NC(C#N)c2ccccc2OCc2ccccc2)cc1 (stereo unspecified)	11.2	-0.7	0.7	-7.4	35.3
CCCOc1ccc(C(=O)NC(=S)Nc2nc3ccc(C)cc3s2)cc1	10.9	-2.6	2.6	-8.6	-7.7
O=C(NCCCN1CCN(c2cccc(Cl)c2)CC1)c1ccc(N2CCCC2=O)cc1	5.2	15.6	-15.6	-4.6	13.3
CCC(=O)N1CCc2cc(Br)cc(S(=O)(=O)CCC(=O)NCC3CCCO3)c21 (stereo unspecified)	-43.5	-5.6	5.6	48.6*	3.4	PTPN22 act conf=-3.2
CCOC(=O)c1nc(Nc2ccccc2)c2ccccc2n1	-3.4	-7.8	7.8	0.9	42.6
Cc1cc(C)nc(SCC(=O)NC2=NC(=O)C(C)S2)n1 (stereo unspecified)	-28.6	18.8	-18.8	32.1	78.5*
COc1ccccc1OCc1nnc(SCC(=O)NCc2ccco2)n1Cc1ccco1	26.4*	-0.2	0.2	-26.4	-3.5
Cc1cc2c(cc1C)N(C(=O)CSC1=NCCS1)C(C)(C)c1ssc(=S)c1-2	27.3*	12.7	-12.7	-23.4	3.5
CCCCSc1nc2c(cc1C#N)CCC2	-25.8	17.9	-17.9	19.5	-1.7
COc1ccc(Nc2c(C)cccc2C)cc1	-39.7	0.8	-0.8	38.6*	-206.7	PTPN22 act conf=-1.3
CC(C)(C)NC(=O)Cn1ccc(=N)c2ccccc21	-46.5	-11.8	11.8	44.9*	2.9	PTPN22 act conf=3.4
COC(=O)c1ccc(NC(=S)NC2CCCCC2)cc1	-33.0	13.7	-13.7	37.5*	-47.0	PTPN22 act conf=-0.9
OCCOc1ccc(C2=NCCO2)cc1	-38.7	26.2	-26.2	37.5*	-39.9	PTPN22 act conf=-1.4
COc1ccc(NC(=O)C2CC(=O)OC23CCOC(C)(C)C3)cc1 (stereo unspecified)	-4.2	9.7	-9.7	5.3	-15.2
O=C(NCCOC(=O)c1ccncc1)c1ccccc1	-4.5	-3.2	3.2	3.5	-39.7
NC1=NC(=O)CC(C(=O)NCCc2ccccc2)S1 (stereo unspecified)	6.5	-47.2	47.2*	-6.7	2.2
SMILES	PTPN22 inh 2	NFkB transloc pot	IL1B NFkB inh	LYP act	HUVEC tox IL1B	others
O=C(Nc1ccc2nc(-c3ccccc3)oc2c1)c1ccco1	-2.3	40.3*	-40.3	-0.1	-39.3
CCCCCc1nnc(NC(=O)OCCC)s1	-2.0	-3.3	3.3	1.6	2.0
CCc1nnc(-n2nc(C)cc2-c2ccccc2)n1N	-7.1	-97.5	97.5*	2.7	94.9*
Cc1nnc(C)c2c(C)n(C(C)c3ccccc3)c(C)c12 (stereo unspecified)	-4.2	8.1	-8.1	6.7	8.9
CCCN1C(=O)/C(=C/c2ccc(C)o2)SC1=Nc1ccc(OC)cc1	4.2	3.0	-3.0	-2.1	-3.3
CC1(C)Oc2ccc(NC(=O)c3ccco3)cc2O1	-0.7	-15.3	15.3	2.5	-20.5
O=C(Cn1c(=O)n(CCCCC(=O)NC2CCCC2)c(=O)c2ccccc21)NCCC1=CCCCC1	5.8	-40.5	40.5*	-3.4	2.7
CCCC(=O)NC(Nc1cccc(C(F)(F)F)c1)C(Cl)(Cl)Cl (stereo unspecified)	-6.0	2.2	-2.2	9.6	14.7
Oc1ccc(CNCC2COc3ccccc3O2)cc1 (stereo unspecified)	15.9	-13.2	13.2	-11.2	13.3
COC(=O)c1ccc(NC(=O)C2CCCCC2C(=O)O)cc1 (stereo unspecified)	10.3	10.6	-10.6	-5.4	-11.6
Cc1c(C(=O)NC(C)C)sc2ncn(CC(=O)N3CCC(C)CC3)c(=O)c12	0.4	1.8	-1.8	1.2	-0.8
O=S(=O)(NC12CC3CC(CC(C3)C1)C2)c1ccc(F)cc1	-3.0	2.1	-2.1	3.9	13.5
CCOC(=O)Cn1c(S(=O)(=O)Cc2ccc(F)cc2)nc(-c2ccccc2)c1-c1ccccc1	12.7	-4.5	4.5	-9.1	-2.0
O=C(CCCC1=NS(=O)(=O)c2ccccc2N1)N1CCN(c2ccccc2)CC1	-41.2	3.6	-3.6	39.5*	-62.8	PTPN22 act conf=3.4
C/C(=N\Nc1cc(Cl)nc(C)n1)c1ccc(C)cc1	0.2	-0.7	0.7	2.0	4.1
C#CCn1c(S(=O)(=O)Cc2ccc(F)cc2)nc(-c2ccccc2)c1-c1ccccc1	-48.9	8.5	-8.5	45.3*	-13.8	PTPN22 act conf=-6.6
COC(=O)c1ccc(S(=O)(=O)N2C3CCC2CC(NC(=O)C2CC2)C3)cc1 (stereo unspecified)	-1.0	-22.7	22.7	-1.8	84.5*
O=C(CN1CCN(c2ccccn2)CC1)Nc1ccccc1	-1.3	40.5*	-40.5	-2.2	-31.3
CCOC(=O)c1[nH]c(C)c(C(=O)N2CCc3ccccc32)c1C	-14.7	100.0*	-100.0	13.1	15.0
O=C(c1nc2nc(-c3ccc(Cl)cc3)cc(C(F)(F)F)n2n1)N1CCOCC1	-22.1	-31.3	31.3*	20.5	-25.9
CC1=C(C(N)=O)C(c2cccnc2)n2nc(SCc3ccccc3Cl)nc2N1 (stereo unspecified)	-48.4	15.5	-15.5	46.4*	6.0	PTPN22 act conf=3.1
CC(=O)Nc1ccc(NC(=O)CN2CCN(c3cccc(C(F)(F)F)c3)CC2)cc1	-2.6	-34.2	34.2*	4.4	-23.8
Cc1[nH][nH]c(=O)c1C(c1ccc(-c2ccc(Cl)c(Cl)c2)o1)c1c(C)[nH][nH]c1=O	17.7	41.5*	-41.5	-18.1	-123.5

High-throughput results as filed in PubChem BioAssay.
